Measured values as given in the supplement of paper PMC6555819.

How the values were obtained:
Experiment in all cases: PBM binding z-score (relative to random genomic background probes); higher = stronger binding; sequences stand for … in GC…GCGATTGACAGCGTAGAATGAAGG
[1] = system: FXR:RXRa (NR concentration 270 nM, RXRa partner concentration 90 nM)
How it was run: (§1)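 On custom Agilent 4×180K arrays, double-stranded probes with 34-nt variable regions carried direct-repeat seeds, single-nucleotide variants, half-site ablations or random human genomic background. Ligand-free nuclear receptor dimers were applied for 1 h, and binding was read with antibodies against each partner (one per run). Binding z-scores come from regression-normalized fluorescence, with the random background probes as reference.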

[2] = system: LXRa:RXRa (NR concentration 270 nM, RXRa partner concentration 90 nM)
How it was run: as §1

[3] = system: LXRa homodimer (NR concentration 270 nM)
How it was run: as §1

[4] = system: LXRb:RXRa (NR concentration 270 nM, RXRa partner concentration 90 nM)
How it was run: as §1

[5] = system: LXRb homodimer (NR concentration 270 nM)
How it was run: as §1

[6] = system: PPARa:RXRa (NR concentration 270 nM, RXRa partner concentration 90 nM)
How it was run: as §1

[7] = system: PPARg:RXRa (NR concentration 180 nM, RXRa partner concentration 90 nM)
How it was run: as §1

[8] = system: PPARg:RXRa 270nM:90nM, anti-RXR (NR concentration 270 nM, RXRa partner concentration 90 nM)
How it was run: as §1

[9] = system: PPARg:RXRa 30nM:10nM, anti-RXR (NR concentration 30 nM, RXRa partner concentration 10 nM)
How it was run: as §1

[10] = system: PPARg:RXRa 90nM:30nM, anti-RXR (NR concentration 90 nM, RXRa partner concentration 30 nM)
How it was run: as §1

[11] = system: PPARg:RXRa DBDmut IVT, anti-RXR (DBD mutation: RXRa K156A/R161A, NR concentration 270 nM, RXRa partner concentration 90 nM)
How it was run: as §1

[12] = system: PPARg:RXRa IVT, anti-PPARg (NR concentration 270 nM, RXRa partner concentration 90 nM)
How it was run: as §1

[13] = system: PPARg DBDmut:RXRa IVT, anti-PPARg (DBD mutation: PPARg1 K132A/R137A, NR concentration 270 nM, RXRa partner concentration 90 nM)
How it was run: as §1

[14] = system: PPARg DBDmut IVT, anti-PPARg (DBD mutation: PPARg1 K132A/R137A, NR concentration 270 nM)
How it was run: as §1

[15] = system: PPARg homodimer (NR concentration 180 nM)
How it was run: as §1

[16] = system: PXR:RXRa (NR concentration 270 nM, RXRa partner concentration 90 nM)
How it was run: as §1

[17] = system: PXR homodimer (NR concentration 270 nM)
How it was run: as §1

[18] = system: RARa:RXR (NR concentration 270 nM, RXRa partner concentration 90 nM)
How it was run: as §1

[19] = system: RARa homodimer (NR concentration 270 nM)
How it was run: as §1

[20] = system: RARb:RXRa (NR concentration 270 nM, RXRa partner concentration 90 nM)
How it was run: as §1

Sequence | PBM binding z-score [1] | PBM binding z-score [2] | PBM binding z-score [3] | PBM binding z-score [4] | PBM binding z-score [5] | PBM binding z-score [6] | PBM binding z-score [7] | PBM binding z-score [8] | PBM binding z-score [9] | PBM binding z-score [10] | PBM binding z-score [11] | PBM binding z-score [12] | PBM binding z-score [13] | PBM binding z-score [14] | PBM binding z-score [15] | PBM binding z-score [16] | PBM binding z-score [17] | PBM binding z-score [18] | PBM binding z-score [19] | PBM binding z-score [20]
AGAACGAGGGCACGCTGGGTTGATAGCAGAGTAG | 1.04 | 0.969 | -0.399 | 0.12 | -0.802 | 2.11 | 2.01 | 1.91 | 0.228 | 1.15 | 3.63 | 3.69 | 1.12 | 0.143 | 0.498 | 1.25 | 0.183 | 1.17 | 0.372 | 2.41
GCTGCTAGGTCAATTGATGGTCAGCTAAAGCTCG | 2.8 | 2.21 | -0.0789 | 1.47 | 0.292 | 2.93 | 1.36 | 1.87 | -0.0907 | 1.18 | 4.15 | 3.1 | -0.948 | 0.185 | 0.889 | 0.861 | -0.942 | 1.75 | -0.705 | 3.59
GCGGCTAGGTCAACTGATGGTCAGCTAAAGCTCG | 4 | 2.78 | 0.177 | 1.99 | -0.808 | 3.56 | 2.23 | 2.36 | 0.0288 | 1.44 | 3.34 | 3.06 | -0.724 | -1.01 | 1.76 | 1.59 | -0.666 | 2.84 | -0.107 | 4.36
TTACCAAGGAGAAGGTCGTTGATCCCTCTGTAGA | 1.21 | 1.19 | -0.0479 | 0.995 | -0.829 | 1.18 | 0.529 | 2.23 | 1.24 | 1.77 | -0.339 | -0.0762 | -0.116 | 0.61 | 0.455 | 1.03 | -0.292 | 1.34 | -0.134 | 0.537
GATACAGTGTCAAGGCCAGAGTACGCGTATTGAT | -0.101 | -0.189 | -0.775 | -0.147 | -0.421 | 0.43 | 0.593 | 0.129 | -0.172 | -0.0433 | 0.318 | 0.795 | 0.0882 | 0.292 | 0.275 | -0.0079 | 0.246 | 0.272 | -0.156 | 1.46
CAAACTAGGTCACCGGAAGGTCCAAGTCCGCATG | 4.24 | 3.41 | 0.716 | 2.42 | 0.547 | 5.28 | 8.9 | 7.31 | 5.06 | 7.02 | 8.74 | 8.78 | 2.63 | 2.9 | 2.36 | 2.43 | -0.0607 | 3.18 | 1.11 | 4.39
ATATGTAGGTTAAGGGTCATTGAGGTTGGTTCGC | 5.02 | 4.71 | 3.01 | 4.45 | 1.6 | 6.56 | 11.9 | 10 | 10.5 | 10.7 | 7.14 | 7.77 | 2.89 | 2.08 | 3.71 | 5.1 | 4.17 | 5.84 | 2.44 | 3.7
CGAACTAGGTAAGAACAGGACAGTGAAGGATGAT | -0.196 | -0.204 | -0.208 | -0.602 | -0.626 | 0.502 | 0.928 | 0.462 | 0.267 | 0.273 | 3.73 | 2.52 | 0.465 | 0.0684 | 0.00147 | -0.257 | -0.137 | -0.362 | -0.184 | -0.143
GCAGACTGGTGAAACGCAGGTAACTCAGGGTGGC | -0.987 | -0.932 | -0.841 | -1.19 | -1.45 | -1.12 | -0.00355 | -0.98 | -0.852 | -1.12 | -0.965 | -0.728 | -0.431 | -1.07 | -1.3 | -0.855 | -0.855 | -0.718 | -1.39 | -0.689
CCTTACGGCTCACTGACAGGTTATAGCATTTGGA | 0.367 | 0.347 | 0.304 | 0.294 | -0.0562 | 0.311 | 0.426 | -0.0307 | 0.448 | 0.0518 | 0.701 | -0.612 | 0.0543 | -0.0527 | 0.157 | 0.158 | 0.192 | 0.669 | 0.331 | 0.0996
ATATGTAGGTTTCATCCGGGTCATTCAGGCTATG | 1.4 | 1.72 | 0.315 | 2.07 | 0.658 | 3.09 | 2.23 | 2.17 | 0.721 | 1.43 | 4.9 | 4.69 | 1.71 | 1.7 | 1.33 | 2.86 | 2.28 | 2.55 | 0.582 | 1.43
TCGAGTAGGTTACCAATGGGTCATTCAGCTTTCT | 1.16 | 3.38 | 0.134 | 2.15 | -0.601 | 2.66 | 0.754 | 1.91 | 1.5 | 1.72 | 3.45 | 2.82 | 0.364 | -0.28 | 1.39 | 1.88 | -0.563 | 2.5 | -0.538 | 1.77
TTTCGGAGGACACGAAGGTCAGAGCTTTCCAGAG | 1.83 | 1.7 | 0.81 | 1.61 | -0.442 | 2.12 | 0.582 | 1.32 | 0.325 | 0.593 | 0.209 | 1.38 | -0.89 | -0.892 | 1.79 | 2.42 | 1.37 | 2.56 | 0.837 | 3.51
TCTCGGAGGACACGAAAGGCCAGAGCTCGACATC | 0.554 | -0.137 | -0.548 | -0.341 | -1.2 | 0.0543 | 0.264 | 0.908 | 1.86 | 1.56 | 1.19 | -0.0515 | -0.613 | -0.159 | -0.541 | -0.141 | -0.472 | 0.327 | -0.569 | 1.82
